Results on 45 compounds are retold here after PubChem BioAssay AID1851 (National Center for Advancing Translational Sciences (NCATS), 2009).

Usually AC50 stands for the concentration at which the activity in the assay is half-maximal.

Structures are written as SMILES. Several values for one entry are separate records, joined by “and”; a condition that tells them apart may be missing. Identical values can stand only once. Hit rate of the full screen: of about 16,000 compounds, about 5,700 (36%) were called active. About 24% were inconclusive and are not listed. This is one part of the list. Unmarked numbers belong to inactive results. The call rests on the fitted dose curve; in most records, active means well fitted curve in the direction sought with a large enough effect; inconclusive means small, poorly fitted or top-dose-only effect, or effect the other way; inactive means no such curve, though single readings can be large or run the other way.
On the % scale 0 is the no-effect control and ±100 the full control effect.

Cytochrome P450 1A2 (Homo sapiens), sequence (P05177 whole entry, looked up): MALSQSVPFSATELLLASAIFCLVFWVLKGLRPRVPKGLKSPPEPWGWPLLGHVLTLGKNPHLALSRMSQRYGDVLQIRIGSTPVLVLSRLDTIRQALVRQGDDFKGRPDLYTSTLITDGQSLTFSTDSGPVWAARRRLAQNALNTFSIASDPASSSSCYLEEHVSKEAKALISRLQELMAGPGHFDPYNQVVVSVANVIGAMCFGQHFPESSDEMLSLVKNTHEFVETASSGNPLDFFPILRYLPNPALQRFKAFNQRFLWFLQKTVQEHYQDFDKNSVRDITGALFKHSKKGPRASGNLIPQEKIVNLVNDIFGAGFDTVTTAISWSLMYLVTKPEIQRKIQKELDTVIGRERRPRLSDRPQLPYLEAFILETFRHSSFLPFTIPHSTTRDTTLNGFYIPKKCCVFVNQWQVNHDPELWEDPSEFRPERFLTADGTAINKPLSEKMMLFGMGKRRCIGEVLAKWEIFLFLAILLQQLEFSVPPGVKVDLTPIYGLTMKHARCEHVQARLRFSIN

This assay has as its target Cytochrome P450 1A2 (Homo sapiens) (UniProt P05177). Kind of assay: Cytochrome panel assay with activity outcomes. The following applies: recombinant CYP, pro-luciferin dealkylation, luminescence, p450-cyp1a2; series mostly up to 57.1 µM; activity, negative = inhibition: at the top concentration.
For `c1cnc(N2CCC3(CCNCC3)CC2)nc1`, the AC50 result was “inactive”. Same read-out and setting: in the case of `OC(Cn1c2ccccc2c2ccccc21)C[n+]1ccccc1` (stereo not given) it was 3.16 µM (active).

With `C#CCN(C)[C@H](C)Cc1ccccc1`, the AC50 was 12.6 µM (active).

Regarding `O=S(=O)(c1ccccc1)N1CCCCC1c1cccnc1` (stereo not given), the “activity, negative = inhibition” value is -6.92%. On to `O=[As](O)(O)c1ccc(N=Nc2ccc(O)cc2)cc1`, for which the activity, negative = inhibition was -14.5% [at 11.4 µM]. On the same count and under the same terms, in the case of `NS(=O)(=O)c1ccc(-c2ccc([As](=O)(O)O)cc2)cc1` it was -0.225% [at 11.4 µM]; in that of `C1C[C@@H]2CN(CCCN3CCOCC3)[C@@H](C1)O2`, -10.8% [at 11.4 µM]; in that of `CC1(C)[C@@H]2CC[C@]1(C)CN(CCC[N+](C)(C)C)C2`, -6.81% [at 2.29 µM]. Regarding `CN1C(=O)C(=Cc2ccccc2Oc2ccc(Cl)c(F)c2)C(=O)N(C)C1=O`, the AC50 was 22.4 µM (active). As to `COc1cc2c(c(OC)c1OC)-c1ccc(O)c(=O)cc1[C@H](N)CC2`, the “activity, negative = inhibition” value was -4.6% [at 25.6 µM].

In the case of `CCCN(CCC)[C@@H]1CCc2ccc(O)cc2C1`, the AC50 result is “inactive”. On the same count and under the same terms, in the case of `CN1[C@H](CC(=O)c2ccccc2)CCC[C@H]1C[C@H](O)c1ccccc1` it was 15.8 µM (active). Turning to `C[Se]C[C@@H](N)C(=O)O`, the AC50 result is “inactive”. For `COC(=O)[C@H]1[C@@H](c2ccccc2)[C@@]2(c3ccccc3)Oc3ccccc3[C@@]1(O)[C@@H]2O`, the activity, negative = inhibition is 4.61% [at 11.4 µM]. The same measure, in the same setting: in the case of `CC1=NN(c2ccc(S(=O)(=O)O)cc2C)C(=[OH+])[C@H]1N=Nc1cc(S(=O)(=O)O)ccc1C(=O)O.O.[Cr]` it was -12.7% [at 11.4 µM]. In the case of `COc1cc2c3cc1Oc1cc(ccc1O)C[C@@H]1c4c(cc(OC)c(O)c4Oc4cccc(c4)C[C@H]3N(C)CC2)CC[N+]1(C)C`, the activity, negative = inhibition was -8.38% [at 25.6 µM].

On to `NC(=O)c1cc(N2CC2)c([N+](=O)[O-])cc1[N+](=O)[O-]`, for which the “activity, negative = inhibition” value is -19.6%. Still for that read-out and setting: under `C[C@@]12CC[C@H]3[C@@H](CC=C4C[C@H](OS(=O)(=O)O)CC[C@]43C)[C@H]1CCC2=O` stands -3.53%. `Cc1cc(OCc2ccc([N+](=O)[O-])cc2)c2c3c(c(=O)oc2c1)CCCC3`: the AC50 was 2.24 µM (active). As for `CCOC(=O)Cn1cc(C(=O)c2ccccc2F)c2ccccc21`, the AC50 is 3.55 µM (active).

Regarding `Clc1cnc(Oc2ccc(Oc3ncc(Cl)cc3Cl)cc2)c(Cl)c1`, the “activity, negative = inhibition” value was -12.7%. For `C=CCN1CC[C@@]23c4c5ccc(O)c4O[C@H]2/C(=N\N=C2/CC[C@@]4(O)[C@H]6Cc7ccc(O)c8c7[C@@]4(CCN6CC=C)[C@@H]2O8)CC[C@]3(O)[C@@H]1C5`, the AC50 entry was “inactive”. `CO[C@@H]([CH2][Hg])CN1C(=O)c2ccccc2S1(=O)=O.Cn1c(=O)c2nc[nH]c2n(C)c1=O`: the “activity, negative = inhibition” value was -22% [at 2.29 µM]. As for `O=[N+]([O-])c1ccc2nc(N3CCNCC3)ccc2c1`, the AC50 was 2 µM (active).

On to `COC(=O)N1CCC2(CCN(CC(C)C)CC2)CC1`, for which the “activity, negative = inhibition” value is 14.2%. Same read-out and setting: in the case of `CC(C)[C@@H](C)/C=C\[C@@H](C)[C@@H]1CC[C@H]2C3=CC=C4C[C@@H](O)CC[C@]4(C)[C@H]3CC[C@]21C` it was -8.17% [at 11.4 µM]; in that of `CCC[C@@H]1CC2=CC(=O)CC[C@]2(C)[C@@H]2CC[C@@]3(C)[C@H](CC[C@]3(O)CCC(=O)O)[C@H]12`, -1.14%. Still for that read-out and setting: under `COC(=O)[C@@H]1[C@@H](O)[C@@]2(O)c3c(OC)cc(OC)cc3O[C@@]2(c2ccc(OC)cc2)[C@H]1c1ccccc1` stands -2.88% [at 11.4 µM]; under `O=C(O)C(O)(c1ccc(-c2ccccc2)cc1)c1ccc(-c2ccccc2)cc1`, -16.4% [at 11.4 µM]; under `C=C1[C@@H](O)C2C=CC[C@H](C)C(=O)[C@@](C)(O)C=C[C@@H](OC(C)=O)[C@@]23C(=O)N[C@H](Cc2ccccc2)[C@@H]3[C@@H]1C` (stereo not given in full), -13%.

Turning to `C[C@H]1CC[C@@]2(NC1)O[C@@H]1C[C@@H]3[C@@H]4CC=C5C[C@@H](O)CC[C@]5(C)[C@@H]4CC[C@]3(C)[C@H]1[C@@H]2C`, the “activity, negative = inhibition” value is -1.04% [at 11.4 µM]. On the same count and under the same terms, in the case of `CCCN(CCC)C(=O)Cc1c(-c2ccc(Cl)cc2)nc2c(Cl)cc(Cl)cn12` it was -10.1%. On to `CCN(CC)CC#CCOC(=O)[C@@](O)(c1ccccc1)C1CCCCC1`, for which the AC50 was 1.26 µM (active). `N=C1c2ccccc2CN1NC(=O)c1ccc(F)cc1`: the “activity, negative = inhibition” value was -18%. `CCC[C@@](C)(COC(N)=O)COC(=O)NC(C)C`: the activity, negative = inhibition is 0.255% [at 25.6 µM]. For `NC(=NCCc1ccc(I)cc1)SCCCc1cnc[nH]1`, the AC50 was 15.8 µM (active).

Turning to `O=C1CCCN1CC#CCN1CCCC1`, the AC50 entry was “inactive”.

`O=C(Oc1ccccc1)N1CCC2(CCCN(C(c3ccccc3)c3ccccc3)C2)CC1`: the “activity, negative = inhibition” value was 6.99%. Consider `CN1CCN(c2ncc3ncc(=O)n(C)c3n2)CC1`, for which the AC50 was 12.6 µM (active). Regarding `Cc1cc(C)nc(NC2=NCCS2)n1`, the half-maximal activity concentration (AC50) was 12.6 µM (active). Take `CNC(=S)NC1CC2CCCC(C1)N2CC(C)C` (stereo not given): the “activity, negative = inhibition” value was 8.76%.

In the case of `COc1ccc(NC(=O)N2CCCC3(CCN(C(=O)Oc4ccccc4)CC3)C2)cc1`, the AC50 was 12.6 µM (active). Take `CC[C@@H]1[C@@H]2C[C@H]3[C@H]4N(C)c5ccccc5[C@@]45C[C@@H]([C@@H]2[C@@H]5O)N3[C@H]1O`: the “activity, negative = inhibition” value is -7.35% [at 25.6 µM]. For the compound `COc1cc2cc(c1Cl)N(C)C(=O)C[C@H](OC(=O)C(C)C)[C@]1(C)O[C@@H]1[C@@H](C)[C@H]1C[C@](O)(NC(=O)O1)[C@@H](OC)/C=C\C=C(\C)C2`, the activity, negative = inhibition was -7.72% [at 11.4 µM]. For the compound `c1ccc2c(c1)[I+]c1ccccc1-2`, the half-maximal activity concentration (AC50) is 126 nM (active) and 20 nM (active).
